Source: ChEMBL document CHEMBL4513216, “Probing the Open Global Health Chemical Diversity Library for Multistage-Active Starting Points for Next-Generation Antimalarials” (ACS Infect Dis, 2020)
Out of some 69,000 compounds screened, about 8,600 (12%) showed an effect of 50% or more. Only a selection was taken, and strong results are over-represented in it overall.

test system: Plasmodium berghei; assay: Screen against P. berghei liver stage (PbLuc), transformed with Luciferase, at 10uM; format: functional, HepG2; conditions: tested at 10 uM

| Compound | INHIBITION [%] |
| --- | --- |
| Cc1cc(C2CCCN(CCC(=O)N3CCc4ccccc43)C2)n[nH]1 (centres undefined) | 1.04 |
| COc1cccc(OC)c1-c1c[nH]c(C)n1 | 1.56 |
| COC(=O)c1ccc(Cn2cccc(C(F)(F)F)c2=O)c(OC)c1 | 33.1 |
| CCNc1ncc(C(=O)NCCc2csc(-c3ncccn3)n2)cn1 | 56.6 |
| CC1(C)CC(CN2CCC3(CCC(=O)N(C4CCC4)C3)CC2)CCO1 (centres undefined) | 6.27 |
| CN1C(=O)CC(c2cnn(C)c2)C12CCN(C(=O)c1ccc[nH]1)CC2 (centres undefined) | 37.8 |
| CN(CCCc1ccccc1)C(=O)CCc1nc(-c2nnc[nH]2)no1 | 22 |
| CC(C)c1nc(CN2CCCN(Cc3nnc(C4CC4)o3)CC2)no1 | -33.5 |
| Cc1cc(N2CCC(c3n[nH]c4nccnc34)C2)ncn1 (centres undefined) | -4.51 |
| COc1cc(CN(C)C(=O)Nc2cc(C)on2)ccc1SC | 40.1 |
| O=C1Nc2ccccc2C12CCCN(Cc1ccc3c(c1)OCCO3)C2 (centres undefined) | 43.3 |
| Cc1cc2n(n1)CC(CNCc1cnn(-c3ccccc3)c1)CN2 (centres undefined) | 15.5 |
| c1cc(-c2cncnc2)cc(-c2ccn(CC3CCNC3)n2)c1 (centres undefined) | 46.4 |
| CCN(CC)c1ncnc2c1CCN(CC1CCOCC1)CC2 | 41.6 |
| CN(CCn1ccc2ccccc21)C(=O)CS(C)(=O)=O | 34.1 |
| CCc1cnc(N2C[C@H]3CN(Cc4csc(C)n4)C(=O)[C@H]3C2)nc1 | 18.5 |
| CN1C(=O)[C@@H]2CC[C@H]1CN(S(=O)(=O)c1ccc(Cl)cc1Cl)C2 | 24.3 |

| Compound | INHIBITION [%] |
| --- | --- |
| O=C([C@@H]1CCCO1)N1CCN(Cc2ccncc2)c2ncccc2C1 | 40.3 |
| CC(Oc1ccc2c(c1)OCO2)C(=O)N1CCC(N2CCCC2)CC1 (centres undefined) | -5.22 |
| Cc1occc1C(=O)NCC(=O)N(C)CCCOc1ccccc1 | 61 |
| CCc1ccc(C2CC(=O)Nc3c2c(=O)[nH]n3C(C)C)cc1 (centres undefined) | 79.7 |
| CN(C)C(=O)N1CCC2(CCCN(c3ncccn3)C2)C1 (centres undefined) | 11.5 |
| CS(=O)(=O)N1CCC(Oc2ccc(C(=O)NC3CCCC3)cc2Cl)CC1 | -14.5 |
| Cc1nn(CC(=O)NCCc2ccncc2)c(=O)n1Cc1ccccc1 | -45 |
| O=c1cc2c(nn1CN1CCN(c3ccc(F)cc3)CC1)CCC2 | -6.53 |
| Cc1nc2cc(C(=O)N3CCCC(n4ccnc4)C3)ccc2n1C (centres undefined) | 33.3 |
| NC(=O)c1cc(C2CCCN(CCc3ccc4c(c3)CCO4)C2)n[nH]1 (centres undefined) | 74.3 |
| Cn1cc(-c2csc(N3CCCCCC3)n2)cn1 | 79.8 |
| COc1cccc(OC2CN(C(=O)c3c(C)noc3C)C2)c1 | -57.7 |
| Cc1cc(C)n(C2CN(CCC(N)=O)C2)n1 | -4.96 |
| O=C(NC1CC1)C1CN(c2nc3ccccc3s2)CCN1 (centres undefined) | 65.6 |
| Cc1cc(N2CCOCC2)ccc1NC(C)c1nc(C(C)(C)C)no1 (centres undefined) | 14.9 |
| Cc1c(C(=O)O)sc2nc(C(F)(F)F)ccc12 | -11.9 |
| CN(C)c1ncnc2c1CCN(CC1CCOCC1)CC2 | 64.9 |
